According to PubChem BioAssay (EPA / NIEHS):
Activity calls are given as the source filed them. How the source made its calls: active means hit-call score of the fitted dose curve at least 0.9, where 1 is the maximum; inactive means score below 0.9.

Legend:
[1] = APR_HepG2_CellCycleArrest_24hr: Apredica 24-hour HepG2 Assay for Cell Cycle Arrest (AID 2282905); conditions: imaging, actives raise or lower the signal;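 further: cell cycle arrest scored as ratio of 2N to 4N nuclear DNA content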
How it was run: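 Compounds (0.39 to 200 uM, final DMSO 0.5% v/v) are applied to HepG2 cells for 24 hours; cells are then fixed, permeabilized and nuclei labeled with Hoechst 33342. Automated imaging measures DNA content, and activity is fitted in both directions against DMSO.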

[2] = APR_HepG2_NuclearSize_24hr: Apredica 24-hour HepG2 Assay for Nuclear Size (AID 2282907); conditions: high-content imaging, actives raise or lower the signal
How it was run: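 Nuclear size is measured by fluorescence high-content imaging of Hoechst-labelled HepG2 nuclei after 24 hr of treatment (0.39–200 uM, 0.5% DMSO). Cells are fixed in 3.7% formaldehyde before staining, and DMSO serves as the baseline for bidirectional curve fitting.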

[3] = APR_HepG2_CellLoss_24hr: Apredica 24-hour HepG2 Assay for Cell Loss (AID 2282908); conditions: high-content imaging;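 on AC50: fit in both directions so a hit may be cell loss or gain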
How it was run: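 Nuclear count serves as the viability measure: treated cells are fixed, permeabilized and labelled with Hoechst 33342, and six images per well are analysed to identify valid nuclei. Doses span 0.39–200 uM, and activity in either direction is scored against DMSO.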

[4] = APR_HepG2_MicrotubuleCSK_24hr: Apredica 24-hour HepG2 Assay for Microtubule CSK Stabilty (AID 2282909); conditions: HepG2 microtubule cytoskeleton imaging, actives raise or lower the signal
How it was run: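 Compounds were applied to HepG2 cells for 24 hours across 0.39–200 uM in duplicate, with final DMSO at 0.5% v/v. Fixed, permeabilized cells were labeled for alpha-tubulin and nuclei, and tubulin fluorescence was quantified by imaging, fitted bidirectionally against DMSO.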

[5] = APR_HepG2_MitoticArrest_24hr: Apredica 24-hour HepG2 Assay for Mitotic Arrest (AID 2282910); conditions: high-content imaging, actives raise or lower the signal
How it was run: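 Treatment lasted 24 hr in the human HepG2 line at 0.39–200 uM, solvent held at 0.5% DMSO. Fixed cells were stained with Hoechst 33342 and anti-phospho-histone H3, imaged at 20x, and analysed by gain- or loss-of-signal fitting against DMSO.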

[6] = APR_HepG2_MitoMembPot_24hr: Apredica 24-hour HepG2 Assay for Mitochondrial Membrane Potential (AID 2282911); conditions: imaging, actives raise or lower the signal
How it was run: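 HepG2, 24 hr dosing, 10 concentrations 0.39–200 uM, 0.5% DMSO final. Live-cell MitoTracker Red CMXRos 250 nM 30 min, then 3.7% formaldehyde fix. HCS fluorescence imaging, 20x; bidirectional fit vs DMSO baseline.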

[7] = APR_HepG2_MitoMass_24hr: Apredica 24-hour HepG2 Assay for Mitochondrial Mass (AID 2282912); conditions: high-content imaging, actives raise or lower the signal
How it was run: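 After 24 hr of treatment at 0.39 to 200 uM, HepG2 cells take up 250 nM MitoTracker Red CMXRos for 30 min and are then fixed with 3.7% formaldehyde. Per-well images are quantified, and any change in either direction is scored against solvent.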

[8] = APR_HepG2_p53Act_24hr: Apredica 24-hour HepG2 Assay for p53 Activation (AID 2282913); conditions: high-content imaging, actives raise or lower the signal;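 further: p53 protein immunofluorescence averaged per cell in HepG2 with Hoechst nuclei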
How it was run: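 Read-out: Cy5 immunofluorescence for p53 in fixed, permeabilized HepG2, imaged by HCS with Hoechst-defined nuclei. Dosing was 24 hr at 0.39–200 uM in 0.5% DMSO. Curves were fitted bidirectionally relative to DMSO.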

[9] = APR_HepG2_CellCycleArrest_72hr: Apredica 72-hour HepG2 Assay for Cell Cycle Arrest (AID 2282914); conditions: high-content imaging, actives raise or lower the signal
How it was run: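 HepG2, 72 hr exposure, 10-point 0.39–200 uM, duplicate, 0.5% DMSO final. Fix 3.7% formaldehyde 30 min RT, Triton X-100 0.5%, Hoechst 33342 2 ug/mL. ArrayScan 20x, six fields/well; DNA content per nucleus; bidirectional fit vs DMSO.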

[10] = APR_HepG2_CellLoss_72hr: Apredica 72-hour HepG2 Assay for Cell Loss (AID 2282915); conditions: high-content imaging
How it was run: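 HepG2 cells were exposed for 72 hr to compounds at 0.39–200 uM (ten concentrations, duplicate) in 0.5% v/v final DMSO. Nuclei were stained with Hoechst 33342 after 3.7% formaldehyde fixation, imaged at 20x, and counted; fits bidirectional versus DMSO.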

[11] = APR_HepG2_P-H2AX_72hr: Apredica 72-hour HepG2 Assay for H2AX Phosphorylation (AID 2282916); conditions: imaging, actives raise or lower the signal;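 further: phospho-histone H2A.x immunostain intensity per cell marking DNA damage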
How it was run: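 Human hepatoma HepG2 cells are dosed across ten concentrations (0.39 to 200 uM, 0.5% v/v DMSO) and incubated 72 hr. Phospho-histone H2A.x is then detected by antibody staining alongside c-Jun and Hoechst, and quantified by automated fluorescence imaging.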

[12] = APR_HepG2_MitoMembPot_72hr: Apredica 72-hour HepG2 Assay for Mitochondrial Membrane Potential (AID 2282917); conditions: imaging, actives raise or lower the signal
How it was run: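 HepG2 cells exposed 72 h to compounds at 0.39–200 uM (0.5% v/v DMSO, duplicates); MitoTracker Red CMXRos 250 nM loaded 30 min before 3.7% formaldehyde fixation, imaged by HCS fluorescence. Bidirectional fit versus DMSO.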

[13] = APR_HepG2_MitoticArrest_72hr: Apredica 72-hour HepG2 Assay for Mitotic Arrest (AID 2282918); conditions: high-content imaging, actives raise or lower the signal
How it was run: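 HepG2, 72 hr exposure, 0.39–200 uM in duplicate, 0.5% v/v DMSO final. Formaldehyde-fixed, Triton-permeabilized, anti-phospho-histone H3/FITC plus Hoechst. ArrayScan imaging at 20x; curves fit bidirectionally against DMSO baseline.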

[14] = APR_HepG2_MicrotubuleCSK_72hr: Apredica 72-hour HepG2 Assay for Microtubule CSK Stabilty (AID 2282919); conditions: HepG2 microtubule cytoskeleton, high-content imaging, actives raise or lower the signal
How it was run: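 Ten-point dosing (0.39–200 uM, 0.5% DMSO) of HepG2 for 72 hr, with taxol as the cytoskeletal positive control. The cells were formaldehyde-fixed and then stained with alpha-tubulin/Cy5 and Hoechst. Imaging at 20x used a −2 um Z offset for tubulin.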

[15] = APR_HepG2_P-H2AX_24hr: Apredica 24-hour HepG2 Assay for H2AX Phosphorylation (AID 2282920); conditions: high-content imaging, actives raise or lower the signal
How it was run: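 HCS fluorescence imaging of phospho-H2A.x immunostain (with Hoechst 33342 nuclear counterstain) in HepG2 after 24 hr compound exposure; 10 concentrations, 0.39–200 uM, duplicate wells, 0.5% v/v DMSO. Gain or loss of signal fitted relative to DMSO baseline.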

[16] = APR_HepG2_StressKinase_72hr: Apredica 72-hour HepG2 Assay for Stress Kinase (AID 2282921); conditions: HepG2 stress kinase (phospho-c-Jun) imaging, actives raise or lower the signal
How it was run: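 After a 72 h compound treatment spanning 0.39 to 200 uM, formaldehyde-fixed cells are labelled for phosphorylated c-Jun and nuclei, imaged by automated fluorescence microscopy, and activity is fitted in both directions relative to DMSO controls.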

[17] = APR_HepG2_StressKinase_24hr: Apredica 24-hour HepG2 Assay for Stress Kinase (AID 2282922); conditions: HepG2 stress kinase (phospho-c-Jun) imaging, actives raise or lower the signal
How it was run: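 After 24 hr compound treatment (up to 200 uM, final DMSO 0.5% v/v), HepG2 cells are fixed and multiplex-labeled; phospho-c-Jun intensity is captured by high-content fluorescence imaging and analyzed relative to DMSO.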

[18] = APR_HepG2_p53Act_72hr: Apredica 72-hour HepG2 Assay for p53 Activation (AID 2282923); conditions: high-content imaging, actives raise or lower the signal;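 further: average cellular p53 protein immunofluorescence intensity in HepG2 cells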
How it was run: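 Imaging-based endpoint: after 72 hr compound exposure (up to 200 uM, 0.5% DMSO), fixed and permeabilized monolayers were labelled with anti-p53 antibody and imaged; signal change in either direction was fitted relative to DMSO controls.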

[19] = APR_HepG2_MitoMass_72hr: Apredica 72-hour HepG2 Assay for Mitochondrial Mass (AID 2282924); conditions: high-content imaging, actives raise or lower the signal;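 further: MitoTracker Red CMXRos stain intensity per cell imaged as mitochondrial mass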
How it was run: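 Steps: treat HepG2 72 hr (0.39–200 uM, duplicate wells); load MitoTracker Red CMXRos, 250 nM, 30 min; fix with 3.7% formaldehyde, permeabilise with 0.5% Triton X-100; capture images, nuclei via Hoechst 33342; fit bidirectionally against DMSO.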

[20] = APR_HepG2_NuclearSize_72hr: Apredica 72-hour HepG2 Assay for Nuclear Size (AID 2282925); conditions: high-content imaging, actives raise or lower the signal
How it was run: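 Compounds (0.39–200 uM, final DMSO 0.5%) were applied to HepG2 for 72 hr. Cells were then formaldehyde-fixed, permeabilized and labelled with Hoechst 33342. Nuclear diameter was quantified from six images per well.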

Measured: AC50

CCCCCCCCCCCCO
inactive: [1] | [2] | [3] | [4] | [5] | [6] | [7] | [8] | [9] | [10] | [11] | [12] | [13] | [14] | [15] | [16] | [17] | [18] | [20]
active: [19] 119 µM

CCCCCCCCN(C)CCCCCCCC
inactive: [1] | [2] | [3] | [4] | [5] | [6] | [7] | [8] | [9] | [10] | [11] | [12] | [13] | [14] | [15] | [16] | [17] | [18] | [19] | [20]

CCCC(=O)OCCC(C)C
inactive: [1] | [2] | [3] | [4] | [5] | [6] | [7] | [8] | [9] | [10] | [11] | [12] | [13] | [14] | [15] | [16] | [17] | [18] | [19] | [20]

Cc1ccc(C(C)C)cc1
inactive: [1] | [2] | [3] | [4] | [5] | [6] | [7] | [8] | [9] | [10] | [11] | [12] | [13] | [14] | [15] | [16] | [17] | [18] | [19] | [20]

CN(C)C(=O)C1(N2CCCCC2)CCN(CC[C@@]2(c3ccc(Cl)c(Cl)c3)CN(C(=O)c3ccccc3)CCO2)CC1
inactive: [1] | [6] | [12] | [14] | [16] | [17] | [19]
active: [2] 20.9 µM | [3] 15.7 µM | [4] 65.2 µM | [5] 13.1 µM | [7] 7.74 µM | [8] 22.9 µM | [9] 67.3 µM | [10] 11.4 µM | [11] 12.3 µM | [13] 6.87 µM | [15] 19.6 µM | [18] 20.2 µM | [20] 6.79 µM

O=c1ccc2ccccc2o1
inactive: [1] | [2] | [3] | [4] | [5] | [6] | [7] | [8] | [9] | [10] | [11] | [13] | [14] | [15] | [16] | [17] | [18] | [19] | [20]
active: [12] 100 µM

C[C@]12CC[C@@H]3c4ccc(O)cc4CC[C@H]3[C@@H]1CC[C@H]2O
active: [2] 105 µM | [3] 68.1 µM | [4] 100 µM | [5] 97.1 µM | [6] 16.8 µM | [8] 54.6 µM | [9] 173 µM | [10] 75.6 µM | [15] 62.4 µM
inactive: [1] | [7] | [11] | [12] | [13] | [14] | [17] | [18] | [19] | [20]

CCN(Cc1cccc(S(=O)(=O)O)c1)c1ccc(C(=C2C=CC(=[N+](CC)Cc3cccc(S(=O)(=O)O)c3)C=C2)c2ccccc2S(=O)(=O)[O-])cc1
inactive: [1] | [2] | [3] | [4] | [5] | [6] | [7] | [8] | [9] | [10] | [11] | [12] | [13] | [14] | [15] | [16] | [17] | [18] | [19] | [20]

O=C(Nc1ccc(Cl)cc1)Nc1ccc(Cl)c(Cl)c1
inactive: [2] | [4] | [5] | [7] | [17] | [19] | [20]
active: [1] 7.09 µM | [3] 4.01 µM | [6] 13.8 µM | [8] 3.93 µM | [9] 16.6 µM | [10] 5.54 µM | [11] 6.38 µM | [12] 56.3 µM | [13] 5.5 µM | [14] 6.77 µM | [15] 4.63 µM | [16] 7.87 µM | [18] 5.61 µM

O=C1c2ccccc2C(=O)N1CCc1noc(-c2ccc(CN3CCCCCC3)s2)n1
inactive: [1] | [2] | [3] | [4] | [5] | [6] | [7] | [8] | [9] | [10] | [11] | [12] | [13] | [14] | [15] | [16] | [17] | [18] | [19] | [20]

O=C=NCCCCCCN=C=O
inactive: [1] | [2] | [3] | [4] | [5] | [6] | [7] | [8] | [9] | [10] | [11] | [12] | [13] | [14] | [15] | [16] | [17] | [18] | [19] | [20]

Cc1ccc2oc(CN(Cc3ccccc3)C(=O)Nc3c(F)cc(F)cc3F)c(-c3ccc(Cl)cc3)c2c1
inactive: [1] | [2] | [3] | [4] | [5] | [6] | [7] | [8] | [9] | [10] | [11] | [12] | [13] | [14] | [15] | [16] | [17] | [18] | [19] | [20]
